PubChem BioAssay
Calls of active or inactive are those of the source.

Legend:
[1] = test system: Wnt5a (protein binding on small-molecule microarray); assay: small molecules binding Wnt5a protein – biophysical, small-molecule microarray, 635/667 nm fluorescence, primary screen (AID 1142); conditions: 635 nm fluorescence, higher = more signal;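 also: fluorescence read at 667 nm with signal to noise per printed feature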
[2] = ATP-based viability of Huh7 replicon cells – cell-based, CellTiter-Glo luminescence, basal, 48 h, cytotoxicity control for HCV replication inhibitor project, primary screen (AID 1143); conditions: higher = more signal, called active from +8 up or from −8 down;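 also: Huh7 hepatoma cells carrying a hepatitis C replication reporter with no stimulus; test concentration not given here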
[3] = basal CRE-LacZ reporter activity in PC12 – cell-based, unstimulated, primary screen (AID 1145); conditions: no forskolin, luminescence, 4.5 h, higher = more signal, called active from +8 up or from −8 down
[4] = forskolin-driven CRE-LacZ activity in PC12 – cell-based, CRE-LacZ reporter, forskolin-stimulated, primary screen (AID 1146); conditions: luminescence, 4.5 h, higher = more signal, called active from +8 up or from −8 down;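 also: PC12 cells with 6xCRE LacZ reporter stimulated by forskolin 10 µM; beta-galactosidase reporter signal reflecting CREB driven transcription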
[5] = target: Streptavidin (Streptomyces avidinii) (UniProt P22629); assay: compounds binding control protein streptavidin – biophysical, small-molecule microarray, 635/667 nm fluorescence, artefact control for SMM compound annotation, primary screen (AID 1147); conditions: higher = more signal;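 also: signal reflects streptavidin binding to arrayed compounds as a control protein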
Chain of Streptavidin (Streptomyces avidinii) (P22629 whole entry, looked up): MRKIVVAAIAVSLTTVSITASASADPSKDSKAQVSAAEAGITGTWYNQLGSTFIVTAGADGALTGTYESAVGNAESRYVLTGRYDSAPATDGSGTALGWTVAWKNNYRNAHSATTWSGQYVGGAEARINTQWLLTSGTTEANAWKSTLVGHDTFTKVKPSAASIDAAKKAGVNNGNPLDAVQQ

[6] = probe aInhba binding on compound microarray – biochemical, small-molecule microarray, 635/667 nm fluorescence, primary screen (AID 1148); conditions: higher = more signal;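 also: score merges 667nm spot fluorescence with signal-to-noise for antibody binding to printed compounds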
Torsin-1A (Homo sapiens) [7] = target: Torsin-1A (Homo sapiens) (UniProt O14656); assay: TOR1A wild-type binding on microarray – cell lysate, small-molecule microarray, lysate, 635/667 nm, primary screen (AID 1149); conditions: COS7 hTOR1A-WT lysate, 635 nm fluorescence, higher = more signal
Chain of Torsin-1A (Homo sapiens) (O14656 whole entry, looked up): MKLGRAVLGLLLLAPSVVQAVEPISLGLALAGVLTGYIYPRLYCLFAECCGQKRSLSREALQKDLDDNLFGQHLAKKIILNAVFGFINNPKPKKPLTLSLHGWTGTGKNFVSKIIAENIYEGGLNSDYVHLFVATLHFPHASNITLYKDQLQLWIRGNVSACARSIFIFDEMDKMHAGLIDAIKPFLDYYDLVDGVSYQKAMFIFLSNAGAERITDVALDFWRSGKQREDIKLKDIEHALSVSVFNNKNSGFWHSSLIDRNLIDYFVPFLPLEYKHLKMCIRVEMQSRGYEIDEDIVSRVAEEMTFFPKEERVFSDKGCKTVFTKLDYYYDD

Torsin-1A (Homo sapiens) [8] = target: Torsin-1A (Homo sapiens) (UniProt O14656); assay: torsin A mutant lysate binding on microarrays – cell lysate, small-molecule microarray, COS7 lysate, 635/667 nm fluorescence, primary screen (AID 1150); conditions: COS7 hTOR1A mutant lysate, 635 nm fluorescence, higher = more signal;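 also: score pools 667 nm emission and signal to noise measuring lysate protein binding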
[9] = test system: Sonic hedgehog protein (Shh); assay: Sonic hedgehog microarray binding compounds – biochemical, small-molecule microarray, 635/667 nm fluorescence, primary screen (AID 1151); conditions: 635 nm fluorescence, higher = more signal;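 also: Shh protein binding to compounds spotted on small-molecule microarray slides; score combines spot fluorescence intensity with signal-to-noise across triplicate slides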
[10] = optical density shifts of acrAB sulA E. coli – strain DRC41, OD650, 48 h, E. coli filamentation inducer project, primary screen (AID 1152); conditions: higher = more signal, called active from +8 up or from −8 down;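 also: E. coli MC1000 strain DRC41 lacking acrAB efflux pump and sulA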
[11] = probe aLefty1 binding on compound microarray – biochemical, small-molecule microarray, 635/667 nm fluorescence, primary screen (AID 1153); conditions: higher = more signal;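 also: score merges spot fluorescence with signal-to-noise ratio from the scanned slide images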
[12] = plasmodial surface anion channel blockers, osmotic lysis – cell-based, P. falciparum Indochina, OD700, 1 h, primary screen (AID 1154); conditions: P. falciparum Indochina infected RBC osmotic lysis, higher = more signal, called active from +8 up or from −8 down
[13] = plasmodial surface anion channel blockers, osmotic lysis – cell-based, P. falciparum Indochina, OD700, 2 h, primary screen (AID 1155);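 also: lysis reports solute entry through the parasite surface anion channel PSAC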; conditions: P. falciparum Indochina infected erythrocytes, higher = more signal, called active from +8 up or from −8 down
[14] = changes in parasitized red cell lysis, either direction – P. falciparum Indochina, OD700, 3 h, PSAC antagonist project, primary screen (AID 1156); conditions: P. falciparum-infected erythrocytes, osmotic lysis, higher = more signal, called active from +8 up or from −8 down
[15] = plasmodial surface anion channel blockers, osmotic lysis – cell-based, P. falciparum Indochina, OD700, 18 h, primary screen (AID 1157); conditions: P. falciparum Indochina infected erythrocytes, osmotic lysis OD700, 18 h; higher = more signal, called active from +8 up or from −8 down
[16] = S6 kinase pathway phospho-S6 level changes – cell-based, A549, cytoblot, luminescence, serum-stimulated, primary screen (AID 1158); conditions: 5 h, higher = more signal;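 also: serum-stimulated A549 lung adenocarcinoma cells; signal is phosphorylated S6 detected by cytoblot immunostaining with HRP secondary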
[17] = target: NADPH oxidase 2 (Homo sapiens) (UniProt P04839); assay: compounds shifting NOX2 Amplex Red fluorescence – cell-based, HEK293-NOX2, PMA-stimulated, NOX inhibitor project, primary screen (AID 1159); conditions: 45 min, higher = more signal, called active from +8 up or from −8 down; also: test concentration not given here
Chain of NADPH oxidase 2 (Homo sapiens) (P04839 whole entry, looked up): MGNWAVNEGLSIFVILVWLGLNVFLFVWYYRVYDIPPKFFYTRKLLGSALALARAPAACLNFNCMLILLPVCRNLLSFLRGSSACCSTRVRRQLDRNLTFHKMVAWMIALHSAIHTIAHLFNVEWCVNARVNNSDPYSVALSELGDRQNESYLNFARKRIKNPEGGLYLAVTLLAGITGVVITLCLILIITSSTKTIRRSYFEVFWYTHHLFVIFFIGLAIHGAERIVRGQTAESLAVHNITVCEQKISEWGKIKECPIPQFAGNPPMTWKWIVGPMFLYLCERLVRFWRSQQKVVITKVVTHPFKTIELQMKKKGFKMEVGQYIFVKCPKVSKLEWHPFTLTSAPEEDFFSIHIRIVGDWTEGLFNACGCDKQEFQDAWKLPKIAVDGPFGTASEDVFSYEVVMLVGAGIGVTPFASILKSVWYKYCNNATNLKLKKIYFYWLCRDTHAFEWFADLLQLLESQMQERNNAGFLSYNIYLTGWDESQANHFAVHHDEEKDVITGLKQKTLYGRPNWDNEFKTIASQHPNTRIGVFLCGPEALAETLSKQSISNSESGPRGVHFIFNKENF

[18] = target: NADPH oxidase 4 (Homo sapiens) (UniProt Q9NPH5); assay: compounds shifting NOX4 Amplex Red fluorescence – cell-based, HEK293-NOX4, tetracycline-induced, NOX inhibitor project, primary screen (AID 1160); conditions: HEK293-NOX4, Amplex Red H2O2 fluorescence, 45 min; higher = more signal, called active from +8 up or from −8 down
Chain of NADPH oxidase 4 (Homo sapiens) (Q9NPH5 whole entry, looked up): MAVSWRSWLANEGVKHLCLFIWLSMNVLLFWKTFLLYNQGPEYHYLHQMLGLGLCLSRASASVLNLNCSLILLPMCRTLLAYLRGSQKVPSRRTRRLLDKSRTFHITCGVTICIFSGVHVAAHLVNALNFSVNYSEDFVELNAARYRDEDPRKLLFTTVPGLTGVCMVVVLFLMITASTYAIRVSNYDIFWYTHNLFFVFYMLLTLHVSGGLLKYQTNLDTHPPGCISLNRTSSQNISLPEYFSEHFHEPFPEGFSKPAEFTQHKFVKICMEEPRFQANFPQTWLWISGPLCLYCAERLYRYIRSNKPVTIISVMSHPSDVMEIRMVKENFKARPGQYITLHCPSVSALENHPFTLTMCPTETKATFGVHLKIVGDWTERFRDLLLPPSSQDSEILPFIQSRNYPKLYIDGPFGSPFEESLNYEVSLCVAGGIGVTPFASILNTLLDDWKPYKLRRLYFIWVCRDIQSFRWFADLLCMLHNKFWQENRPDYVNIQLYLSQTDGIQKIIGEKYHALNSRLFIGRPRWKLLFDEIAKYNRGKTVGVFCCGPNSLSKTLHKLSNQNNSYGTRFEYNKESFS

[19] = target: NADPH oxidase 5 (Homo sapiens) (UniProt Q96PH1); assay: compounds shifting NOX5 Amplex Red fluorescence – cell-based, HEK293-NOX5, NOX inhibitor project, primary screen (AID 1161); conditions: HEK293-NOX5, ionomycin, 45 min, higher = more signal
Chain of NADPH oxidase 5 (Homo sapiens) (Q96PH1 whole entry, looked up): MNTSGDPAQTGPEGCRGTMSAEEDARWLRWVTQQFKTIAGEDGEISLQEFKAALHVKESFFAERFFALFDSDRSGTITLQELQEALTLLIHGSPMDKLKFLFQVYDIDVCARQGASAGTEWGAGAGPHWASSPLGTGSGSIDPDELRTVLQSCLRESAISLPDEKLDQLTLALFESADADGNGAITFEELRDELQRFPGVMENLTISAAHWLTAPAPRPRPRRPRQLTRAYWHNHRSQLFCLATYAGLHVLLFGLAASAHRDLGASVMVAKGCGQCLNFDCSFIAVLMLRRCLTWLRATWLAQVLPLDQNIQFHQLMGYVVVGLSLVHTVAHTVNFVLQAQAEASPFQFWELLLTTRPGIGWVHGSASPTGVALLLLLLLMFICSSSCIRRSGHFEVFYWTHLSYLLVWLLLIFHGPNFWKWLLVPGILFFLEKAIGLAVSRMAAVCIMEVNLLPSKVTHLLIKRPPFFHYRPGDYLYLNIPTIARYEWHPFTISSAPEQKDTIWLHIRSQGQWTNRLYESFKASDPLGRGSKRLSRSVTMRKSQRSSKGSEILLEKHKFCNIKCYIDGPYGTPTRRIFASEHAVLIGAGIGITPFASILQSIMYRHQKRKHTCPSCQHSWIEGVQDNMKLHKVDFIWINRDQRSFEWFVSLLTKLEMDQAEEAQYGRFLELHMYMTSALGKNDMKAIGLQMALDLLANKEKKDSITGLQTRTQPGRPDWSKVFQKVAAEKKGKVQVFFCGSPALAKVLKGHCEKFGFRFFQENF

| SMILES | composite z-score [1] | z-score [2] | z-score [3] | z-score [4] | composite z-score [5] | composite z-score [6] | composite z-score (Torsin-1A (Homo sapiens) [7]) | composite z-score (Torsin-1A (Homo sapiens) [8]) | composite z-score [9] | z-score [10] | composite z-score [11] | z-score [12] | z-score [13] | z-score [14] | z-score [15] | z-score [16] | z-score [17] | z-score [18] | z-score [19] |
| --- | --- | --- | --- | --- | --- | --- | --- | --- | --- | --- | --- | --- | --- | --- | --- | --- | --- | --- | --- |
| COc1ccc([Si](C)(C)[C@H]2[C@H](CC(=O)N3Cc4ccccc4C[C@H]3CO)O[C@@]3(C(=O)N(Cc4cccc(N5CCOC5=O)c4)c4ccccc43)[C@@H]2C)cc1 | 0.341 | -3.32 (inactive) | 5.51 (inactive) | -1.25 (inactive) | 0.0303 | 0.0086 | 0.287 | 0.383 | 1.37 | 0.666 (inactive) | -0.012 | 4.02 (inactive) | 1.09 (inactive) | 0.739 (inactive) | 0.771 (inactive) | 2.73 | -1.14 (inactive) | 0.916 (inactive) | -1.09 |
| C[C@@H]1NC(=O)CC=C[C@@H](C)[C@@H]2C=C[C@H](O)[C@@H](COC(=O)[C@H](C)NC(=O)CC=C[C@@H](C)[C@@H]3C=C[C@H](O)[C@@H](COC1=O)O3)O2 | 0.0414 | -3.48 (inactive) | -0.925 (inactive) | -0.89 (inactive) | -0.664 | -0.0581 | 0.436 | 0.104 | 1.04 | 0.327 (inactive) | -0.147 | 1.33 (inactive) | -0.302 (inactive) | 0.232 (inactive) | -1.39 (inactive) | 1.64 | 1.28 (inactive) | -0.991 (inactive) | -0.0558 |
| CO[C@H]1COC(=O)[C@@H](Cc2ccccc2)NC(=O)[C@@H](C)COC(=O)CC=C[C@@H]1C | -0.0866 | 0.7 (inactive) | 8.02 (active) | -0.445 (inactive) | -0.282 | -0.263 | 0.379 | -0.0112 | 1.02 | 0.428 (inactive) | -0.0573 | -0.224 (inactive) | -0.204 (inactive) | -0.234 (inactive) | -0.481 (inactive) | -0.003 | -0.246 (inactive) | 0.937 (inactive) | 0.264 |
| CC(=O)NCCCC[C@@H]1NC(=O)[C@@H]2C[C@H](C(=O)NCCCCCNC(=O)CS)[C@H](c3ccc(O)cc3)N2C1=O | 0.443 | -1.62 (inactive) | -0.134 (inactive) | -1.45 (inactive) | -0.654 | -0.179 | 0.0918 | 0.324 | 1.49 | 3.01 (inactive) | -0.0528 | 2.55 (inactive) | -0.247 (inactive) | -2.2 (inactive) | -1.04 (inactive) | 1.68 | 0.391 (inactive) | 0.284 (inactive) | 0.531 |
| COc1cc([C@@H]2N[C@H](C(=O)O)Cc3c2[nH]c2ccccc32)cc(OC)c1OC | 0.102 | -1.81 (inactive) | 0.108 (inactive) | -1.69 (inactive) | 0.0855 | -0.0102 | 0.257 | 0.285 | 0.342 | 0.441 (inactive) | -0.324 | 0.604 (inactive) | 0.321 (inactive) | 0.665 (inactive) | 0.198 (inactive) | 0.172 | 2.14 (inactive) | -0.0815 (inactive) | -1.1 |
| Cc1ccc(N2C(=O)c3ccccc3[C@](C)(C(=O)O)[C@@H]2c2ccc(CO)cc2)nc1 | -0.56 | -0.718 (inactive) | -0.852 (inactive) | -0.942 (inactive) | -0.519 | -0.267 | 1.11 | -0.144 | -0.751 | 1.47 (inactive) | -0.147 | 0.703 (inactive) | -0.228 (inactive) | -0.0241 (inactive) | -0.211 (inactive) | 0.283 | 0.775 (inactive) | -0.975 (inactive) | -0.457 |
| C=CCC(OC(C)=O)[C@@H]1[C@@H](N(Cc2cc3ccccc3o2)C(=O)Cc2ccc(F)cc2)c2cc(OCCCO)ccc2N1C(=O)c1ccc(-c2ccccc2)cc1 (stereo partly drawn) | -0.125 | 0.15 (inactive) | 0.787 (inactive) | -0.775 (inactive) | -0.117 | -0.0313 | -0.583 | -0.159 | 0.0351 | 1.66 (inactive) | 0.0091 | -0.171 (inactive) | 0.229 (inactive) | -0.454 (inactive) | 0.0413 (inactive) | 0.437 | 0.578 (inactive) | 0.684 (inactive) | 0.314 |
| C=CCN1C(=O)[C@@]2(O[C@@H](CCn3cc([C@H](O)c4ccccc4)nn3)[C@H]([Si](C)(C)c3ccc(OC)cc3)[C@H]2C)c2cc(N3CCOC3=O)ccc21 | -0.0882 | -6.15 (inactive) | 8.19 (active) | -1.73 (inactive) | -0.349 | -0.157 | 0.0712 | 0.557 | 0.185 | 1.77 (inactive) | -0.139 | 6.55 (inactive) | 0.569 (inactive) | -0.0434 (inactive) | -0.233 (inactive) | 1.67 | -0.379 (inactive) | 1.18 (inactive) | -1.67 |
| CC(C)[Si]1(C(C)C)OCc2cc(C3CC3)nc(-c3ccccc3)c21 | -0.125 | -1.63 (inactive) | 0.339 (inactive) | -1.08 (inactive) | -0.0842 | -0.108 | 0.188 | 0.127 | 0.545 | 2.37 (inactive) | -0.0573 | 2.84 (inactive) | 0.201 (inactive) | 0.531 (inactive) | -0.15 (inactive) | 1.34 | 1.86 (inactive) | 1.06 (inactive) | -1.28 |
| COCCCNC(=O)[C@@]1(Sc2ccc(C)cc2)CC(=O)N(Cc2cc(C(F)(F)F)cc(C(F)(F)F)c2)[C@@H]1c1ccc(CO)cc1I | -0.265 | -1.47 (inactive) | 1.01 (inactive) | 0.264 (inactive) | -0.713 | -0.123 | -0.083 | -0.693 | -0.612 | 1.57 (inactive) | 0.162 | 2.3 (inactive) | 1.08 (inactive) | -0.34 (inactive) | 0.278 (inactive) | 0.411 | 2.35 (inactive) | -0.978 (inactive) | 1.75 |
| O=C1c2ccccc2[C@](Cc2ccccc2I)(C(=O)NCc2ccccc2)[C@H](c2ccc(CO)cc2)N1Cc1ccccc1C(F)(F)F | -0.246 | -2.5 (inactive) | 0.0909 (inactive) | -0.487 (inactive) | -0.409 | -0.0313 | -0.635 | -0.162 | -0.197 | 1.73 (inactive) | -0.103 | 1.62 (inactive) | -0.664 (inactive) | -0.345 (inactive) | -1.24 (inactive) | 0.524 | 0.617 (inactive) | -0.738 (inactive) | 2.32 |
| CCN1C(C)=C(C(=O)OC)[C@@H](c2ccccc2)N2C(=O)[C@](O)(C(=O)OC)[C@@H](c3ccccc3)C(C(=O)c3ccccc3)=C12 | 0.271 | -1.49 (inactive) | 1.55 (inactive) | 0.214 (inactive) | 0.0306 | -0.0552 | 0.5 | 0.269 | 0.473 | 0.282 (inactive) | -0.142 | 1.78 (inactive) | 0.489 (inactive) | 1.16 (inactive) | 0.978 (inactive) | 1.3 | 0.6 (inactive) | 0.828 (inactive) | -0.284 |
